An excerpt weighted towards active compounds, which were near 2.4% of everything screened.
D2 PAM-1 – positive allosteric modulators of human D2 dopamine receptor. P14416. DiscoveRx D2 beta-arrestin cells, luminescence, 90 min; 100% = 57 uM dopamine signal. potentiation, % (test concentration not listed). actives 0.23% (n = 360,000); in the data active = potentiation above about 50%; inconclusive = mostly about 30% to 49%
Target sequence (P14416 whole entry, looked up): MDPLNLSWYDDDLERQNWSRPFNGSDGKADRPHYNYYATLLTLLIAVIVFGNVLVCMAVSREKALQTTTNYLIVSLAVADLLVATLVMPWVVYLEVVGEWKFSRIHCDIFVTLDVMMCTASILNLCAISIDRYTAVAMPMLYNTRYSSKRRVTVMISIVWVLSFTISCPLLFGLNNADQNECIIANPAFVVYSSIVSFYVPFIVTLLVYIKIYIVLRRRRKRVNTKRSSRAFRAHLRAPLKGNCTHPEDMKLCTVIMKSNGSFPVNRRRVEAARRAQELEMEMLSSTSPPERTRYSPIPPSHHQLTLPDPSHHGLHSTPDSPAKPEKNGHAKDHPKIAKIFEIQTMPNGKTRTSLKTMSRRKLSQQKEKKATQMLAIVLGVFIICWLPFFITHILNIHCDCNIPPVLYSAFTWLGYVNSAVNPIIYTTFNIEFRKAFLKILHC
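PathHunter D2 cells, attached overnight at 37 deg C, received compound in DMSO plus dopamine at EC20 (50 nM final) for 90 min at 37 deg C. Beta-arrestin recruitment was read as luminescence after 1 h with detection reagent at ambient temperature.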
D2 PAM-2 – D2 dopamine receptor (human) potentiation. HEK293 T-REx D2, calcium flux, EC20 dopamine potentiation. potentiation, % at 10 µM. P14416. actives 0.34% (n = 340,000);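 active = potentiation over 3 SD above the plate norm, cut at about 30% in these data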; note: 0% is about no effect
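Primary screen. Calcium kinetics in induced HEK293 T-REx D2 cells: compound pre-addition 180 s, EC20 dopamine, 180 s more.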
D2 ag-1 – activates the human D2 dopamine receptor; P14416; HEK293 T-REx D2 cells, calcium flux agonist mode; activation, % at 2 µM; actives 0.53% (n = 340,000); AID 485358;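 active = activation over 3 SD above normal in the single-dose calcium agonist read, cut at about 30% in these data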; note: 0% is about no effect
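HEK293 Trex D2 cells, tetracycline-induced, o/n 30 C 5% CO2; no-wash Ca dye, RT 30–90 min; 10-cycle baseline, 23 nl cpd added, kinetic Ca read 180 s; agonist hits = positive Ca response.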
D2 ag-2 – activates the human D2 dopamine receptor. activation, % (no concentration beside the values). DiscoveRx PathHunter D2 beta-arrestin, luminescence, 90 min; 100% = 57 uM dopamine signal. actives 0.084% (n = 360,000); in the data active = activation above about 40%; inconclusive = between about 15% and that limit
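DiscoveRx PathHunter D2 beta-arrestin cells (2,100/well) attached overnight, then compound-stimulated 90 min at 37 C in HBSS/10 mM HEPES/0.1% Tween-20 buffer; beta-galactosidase complementation read by luminescence after 1 h at ambient temperature. Dopamine 57 uM final (EC100) as control.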
D2 antag – D2 dopamine receptor (human) antagonism; P14416; HEK293 TREx D2 cells, calcium flux, dopamine EC80; inhibition, % at 10 µM; actives 2% (n = 340,000); in the data active = inhibition above about 30%; inactive = below that, where a call was filed; note: 0% is about no effect
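Inhibition of EC80 dopamine-driven calcium flux, recorded kinetically, defines activity here; cells are a tetracycline-induced HEK293 T-REx line expressing force-coupled D2.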
An asterisk follows results filed as active; ? = inconclusive; · = no result shown; ! = a repeat was not active.

SMILES	D2 PAM-1	D2 PAM-2	D2 ag-1	D2 ag-2	D2 antag
CC(CNC(=O)c1ccc(Cn2c(=O)c3cccn3c3cccnc32)cc1)c1ccccc1 (centres undefined)	·	-3	0	·	·
OCC1(CCCc2ccccc2)CCN(Cc2cnc(N3CCOCC3)s2)CC1	-12	-3	0	-2	-9
COc1ccc(C2=NC3(CCCCCC3)N(CC(=O)Nc3cccc(Cl)c3)C2=O)cc1	·	7	0	·	·
COC(=O)c1ccccc1NC(=O)NC1CCN(Cc2ccccc2)CC1	-17	-19	1	3	64*
COc1ccc(CCNC(=O)c2nc(SCc3ccc(F)cc3)ncc2Cl)cc1OC	·	6	0	·	·
C=C(C)Cn1c(SCC(=O)Nc2cc(C)ccc2C)nc2sc3c(c2c1=O)CCCC3	·	14	-2	·	·
COc1ccccc1N1CCN(CC(O)c2c(C)[nH]c3ccccc23)CC1 (centres undefined)	-33	-13	0	-4	65*
CC(C)c1ccc(NC(=O)[C@H](NC(=O)[C@@H]2Cc3ccccc3CN2)c2ccccc2)cc1	-19	-11	0	-3	33*
Cc1ccc(CN(Cc2cccn2-c2nnc(N3CCCC3=O)s2)C(=O)Nc2cc(C)cc(C)c2)cc1	·	-3	0	·	·
COc1ccc(NC(=O)/C(=C\c2ccc(OS(=O)(=O)c3ccc(C)cc3)cc2)NC(=O)c2ccccc2)cc1	7	40*	0	-1	-16
COc1cccc(Nc2nc(=O)[nH]nc2C)c1	-3	·	-1	-2	34*
CCC12CN3CC(C)(CN(C1)C3c1ccc(O)cc1O)C2=O (centres undefined)	·	-4	1	·	·
COc1ccc(C(OCC(O)CN(C)C2CCCCC2)c2ccc(OC)cc2)cc1 (centres undefined)	-13	-3	0	-4	24
CCOC(=O)C1C(C(=O)OCC)C1(c1ccccc1)c1ccccc1 (centres undefined)	-11	13	1	-1	-9
CCCCNC(=S)Nc1ccc(Cl)cc1	-21	-3	1	-3	4
COc1cccc(NC(=O)/C=C/c2ccc([N+](=O)[O-])cc2)c1	-1	-20	-1	1	45*
CCOc1ncccc1C(=O)Nc1cc(S(=O)(=O)N2CCCCC2)ccc1C	-2	·	·	-2	·
Cn1nc(C(=O)OCC(=O)N2CCc3ccccc32)c2ccccc2c1=O	-21	32*	-1	-1	8
CN1CCC(=O)N(CCSc2ccc(Br)cc2)CC1	-13	3	-1	-3	53*
CN(C)CCCN1c2ccccc2Sc2ccccc21	-35	·	·	-10	·
O=C(N/N=C/c1ccc(Br)s1)c1c[nH]c2ccccc12	-29	-24	1	-5	34*
O=C(NCc1ccc2c(c1)OCO2)Nc1cccc2ccccc12	-7	-18	0	-4	-10
O=C(CSC1=NCCN1)Nc1cccc([N+](=O)[O-])c1	-22	-22	0	-4	49*
O=c1oc(-c2ccc(O)c(O)c2)cc2cc(O)cc(O)c12	51*	·	·	?	·
CCN(CC)CCNC(=O)C(=O)NCC1OCCN1S(=O)(=O)c1ccc([N+](=O)[O-])cc1 (centres undefined)	50*	-12	2	9	-2
SMILES	D2 PAM-1	D2 PAM-2	D2 ag-1	D2 ag-2	D2 antag
COc1cc(O)ccc1-c1nc2cc(C)ccn2c1Nc1ccccc1C	·	6	0	·	·
COc1cccc(C(=O)/C=C/Nc2ccc(S(=O)(=O)Nc3cc(OC)nc(OC)n3)cc2)c1	-5	-5	0	-2	-20
Cc1nc(-c2ccc(S(=O)(=O)N(Cc3ccccc3)C(C)C)cc2)co1	·	8	-1	·	·
N/C(=N\OC(=O)c1ccc(Cl)c([N+](=O)[O-])c1)c1ccccc1	94*	-1	0	12	-9
Cc1onc(-c2ccccc2Cl)c1C(=O)Nc1nnc(-c2cccc([N+](=O)[O-])c2)s1	-1	·	·	1	·
O=S(=O)(c1ccccc1)N1CCN(CCOc2ccc(F)cc2)CC1	-14	·	·	-1	·
COc1ccc(CCNC(=O)Cn2nc(C)n3c(cc4cc(F)ccc43)c2=O)cc1OC	·	8	0	·	·
Cc1ccc(NC(=O)c2nc(S(=O)(=O)Cc3ccc(F)cc3)ncc2Cl)cc1C	·	-7	2	·	·
O=C(CN1CCCC1)Nc1cc(C(F)(F)F)ccc1Cl	-13	-20	-2	-6	82*
CCOC(=O)CSc1nc2cc3c(cc2cc1CC)OCCO3	-23	75*	1	-5	-13
C[C@@H](CN1C2=NC[C@H](C)N2C[C@H]1Cc1ccc(O)cc1)NC(=O)CCC1CCCCC1	-33	-18	0	-4	52*
CCN1CCN(C(=O)c2oc(=O)c3ccccc3c2-c2ccc(C)cc2)CC1	-11	-24	-1	-4	59*
COCCn1cnc2c1c(=O)n(Cc1ccccc1C#N)c(=O)n2Cc1ccccc1	-6	36*	0	-6	-6
CC(C)c1ccccc1NC(=O)CNCCOc1ccccc1F	-11	-26	31*	1	46*
CN(C)CCCNC(=O)/C(=C\c1ccc(-c2cccc([N+](=O)[O-])c2)o1)NC(=O)c1ccccc1	-10	-1	1	0	37*
COc1ccc(NC(=O)Nc2nnc(-c3ccccc3F)s2)cc1	-3	0	2	0	41*
CCCc1cc(=O)[nH]c(SCC(=O)NC(=O)NC2CCCC2)n1	-14	-14	1	1	32*
Cc1nnc(SCC(=O)Nc2nc(-c3ccccc3)cs2)n1N	0	7	0	-1	-2
Cc1ccc(S(=O)(=O)Nc2cc3c(C(=O)Nc4ccccc4)c(C)oc3c3ccccc23)cc1	84*	-3	1	13	0
COc1ccc2oc(C(=O)OCC(=O)Nc3cccc(S(=O)(=O)N4CCOCC4)c3)c(C)c2c1	-1	2	1	3	-4
COC(=O)CSc1nnc(CNc2ccc(F)cc2)o1	-5	3	0	-2	11
O=C(NCC(c1cccs1)S(=O)(=O)c1cccs1)c1ccccc1 (centres undefined)	·	9	0	·	·
COc1ccccc1-n1nnnc1SCc1cc2c(cc1Br)OCO2	-14	43*	0	-2	-9
COc1ccccc1-c1cc(C(=O)NCc2ccc(F)cc2)no1	-23	-13	1	-2	74*
CCc1nc2c(OCCOc3ccc(F)cc3)cccn2c1N(C)C(=O)CC(C)C	-3	·	·	-3	·
CCOC(=O)c1scc(-c2ccc(C)cc2)c1S(=O)(=O)Nc1cc(Cl)ccc1OC	·	12	-2	·	·
Cc1nn(Cc2ccc([N+](=O)[O-])cc2)c(=O)n1-c1c(F)cccc1F	-8	-1	0	1	37*
O=C(Cc1cccs1)NCc1ccncc1	1	3	-1	-5	58*
